Bioassay records from PubChem.
GRIN3A LBD mod – binders of NR3A ligand-binding domain, primary screen, biophysical, differential scanning fluorimetry, uHTS. hit rate 2.5% among 340,000. Tm shift relative to glycine control, % at 25 µM. NR3A LBD differential scanning fluorimetry, Tm shift; 0% = protein alone, 100% = glycine-bound protein. Glutamate receptor ionotropic, NMDA 3A (GRIN3A) ligand-binding domain;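 active = melting temperature shift of at least 10% of the positive control shift, at one fixed dose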
MPTP inh – mitochondrial permeability transition pore inhibitors, primary screen, biochemical, isolated mouse mitochondria, absorbance. hit rate 1.4% among 360,000. inhibition, % at 10 µM. Ca2+ swelling absorbance, 30 min. AID 602449, 2012;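 active = inhibition of 50% or more, scaled per plate between neutral and stimulator controls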;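 also: 0% = DMSO wells given calcium and 100% = 1 mM EGTA wells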
Beta cell apopt – inhibitors of cytokine-induced beta cell apoptosis, primary screen, luminescence; AID 435005, 2010; INS-1E cytokine-induced death, ATP luminescence, 48 h; percent of positive-control rescue, neutral wells zero; hit rate 0.8% among 300,000; protection from apoptosis, % (no concentration beside the values);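 active = Every replicate reaches about 75%, or at least half do and their mean reaches it too, limit read from the data; inconclusive = At least half of replicates reach the limit but their mean does not; inactive = Under half of replicates reach the limit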;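 also: 0% = cytokine-treated negative control wells and 100% = positive control rescue; higher means more ATP so stronger rescue from cytokine killing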
SKKanGAS inh – S. pyogenes SKKanGAS growth inhibitors in kanamycin, primary screen, streptokinase expression inhibitor project, SKKanGAS strain, BacTiter-Glo luminescence; 6 h; inhibition, % at 7.5 µM; hit rate 1.3% among 300,000; AID 1662, 2009;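 active = mean replicate score, as percent of positive control median, at least 50; inconclusive = mean below 50 but one replicate at or above 50; inactive = mean and every replicate below 50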;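 also: strain carries kanamycin resistance gene driven by streptokinase promoter and grows in 40 µg/ml kanamycin; loss of luminescence reflects streptokinase promoter inhibition or plain growth inhibition; 0% = median of DMSO wells and 100% = positive control at its reference dose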
Mdm2 MdmX PPI – inhibitors of human Mdm2-MdmX association, primary screen, cell-based, luminescence, split luciferase, SaOS-2, uHTS | Protein Mdm4 (Homo sapiens) + E3 ubiquitin-protein ligase Mdm2 (Homo sapiens), … | SaOS-2 split-luciferase Mdm2/MdmX complementation | inhibition, % at 8 µM | hit rate 3% among 330,000;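 active = inhibition of at least 50% at 8 µM in the primary screen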
Target sequence (O15151 whole entry, looked up): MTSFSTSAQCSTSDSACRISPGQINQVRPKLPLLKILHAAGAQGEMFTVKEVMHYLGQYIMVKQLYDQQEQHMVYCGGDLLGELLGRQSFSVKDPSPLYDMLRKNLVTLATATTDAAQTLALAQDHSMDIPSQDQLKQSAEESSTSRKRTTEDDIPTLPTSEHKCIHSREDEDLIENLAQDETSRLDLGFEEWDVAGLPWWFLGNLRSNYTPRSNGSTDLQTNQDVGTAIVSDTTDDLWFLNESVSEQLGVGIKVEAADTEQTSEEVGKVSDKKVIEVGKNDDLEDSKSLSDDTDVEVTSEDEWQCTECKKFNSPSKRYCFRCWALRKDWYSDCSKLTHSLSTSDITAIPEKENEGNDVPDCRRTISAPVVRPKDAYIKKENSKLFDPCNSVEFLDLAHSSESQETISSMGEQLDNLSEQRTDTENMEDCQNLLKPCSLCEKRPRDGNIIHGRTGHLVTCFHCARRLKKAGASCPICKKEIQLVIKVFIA
Target sequence (Q00987 whole entry, looked up): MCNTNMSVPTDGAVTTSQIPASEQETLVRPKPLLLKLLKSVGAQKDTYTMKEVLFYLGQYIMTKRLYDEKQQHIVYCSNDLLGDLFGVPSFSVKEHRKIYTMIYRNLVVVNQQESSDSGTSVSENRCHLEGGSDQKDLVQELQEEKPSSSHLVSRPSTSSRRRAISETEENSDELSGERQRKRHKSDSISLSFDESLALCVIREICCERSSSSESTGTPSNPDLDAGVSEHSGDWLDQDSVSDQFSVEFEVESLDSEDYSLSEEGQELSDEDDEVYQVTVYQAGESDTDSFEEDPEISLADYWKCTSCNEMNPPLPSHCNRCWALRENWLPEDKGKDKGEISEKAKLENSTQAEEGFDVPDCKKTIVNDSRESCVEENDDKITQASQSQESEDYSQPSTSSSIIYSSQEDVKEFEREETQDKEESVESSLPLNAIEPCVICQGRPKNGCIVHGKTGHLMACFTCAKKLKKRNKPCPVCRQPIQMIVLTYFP
CSC inhib – cancer stem cell viability inhibitors, primary screen, luminescence; cancer stem cell-like cells viability; inhibition, % at 7.5 µM; hit rate 1.1% among 300,000; in the data active = inhibition above about 75%; inconclusive = no clear call, values can overlap the other calls; tested in HMLE shEcad cells
Mdm2 MdmX conf – Mdm2-MdmX complex disruptors, retested hits, confirmation, luminescence, single concentration. Mdm2-MdmX binding, luminescent assay. inhibition, % at 8 µM. shares compounds with Mdm2 MdmX PPI. hit rate 55% among 10,000. AID 489028, 2010; in the data active = inhibition above about 40%
Full FLuc ctr – full-length luciferase signal inhibition, confirmation, counter-screen for Mdm2/MdmX interaction inhibitor project, cell-based, single concentration, SaOS-2 | shares compounds with Mdm2 MdmX PPI | SaOS-2 full-length luciferase counterscreen, luminescence | inhibition, % at 8 µM | hit rate 77% among 6,200 | AID 504607, 2011;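 active = mean inhibition at 8 µM reaching about 37%, which flags the compound as non-specific, limit read from the data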;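 also: p53-null SaOS-2 cells with luciferase driven by a doxycycline-inducible promoter; compound on cells about two nights before reading with doxycycline added after day one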
Starred values were filed as active, the others as inactive; ? = inconclusive; . = no result shown. Sampled rows, rich in hits. Any-hit rate of the full collection: about 6.9%.

SMILES	GRIN3A LBD mod	MPTP inh	Beta cell apopt	SKKanGAS inh	Mdm2 MdmX PPI	CSC inhib	Mdm2 MdmX conf	Full FLuc ctr
Cc1nc(S(=O)(=O)Nc2ccccc2C(=O)NCC2CC2)cn1C	-1.0	0.8	-2.9	3.9	24.9	-13.5	.	.
Cc1ccccc1Nc1nc(Cl)nc(NC(C)(C)C)n1	.	0.6	.	.	.	.	.	.
Cc1nn(Cc2ccc(Cl)cc2Cl)c(Cl)c1/C=N/NC(=O)CNc1cccc(C(F)(F)F)c1	.	.	20.3	1.8	83.9*	25.9	-0.6	.
CN(C)CCNc1ncnc2c1sc1nc(-c3ccccc3)c3c(c12)CCCC3	-4.7	0.3	13.1	19.2	100.3*	52.1	69.7*	40.6*
COc1ccc(-c2[nH]ncc2-c2ccc(Cl)cc2)c(O)c1	1.4	4.7	0.2	23.3	43.9	25.9	.	.
Oc1c(Cl)cc(Cl)cc1Sc1cc(Cl)cc(Cl)c1O	.	.	27.5	106.2*	99.6*	120.2*	91.8*	17.2
O=C(CNC(=O)CNC(=O)c1ccc(Cl)cc1Cl)NCc1cccc(Cl)c1	-0.7	0.7	-2.9	-3.3	13.2	-6.3	.	.
Cc1cc(C(=O)CCl)c(C)n1CCc1ccccc1	-0.8	.	12.4	-2.0	74.5*	23.7	43.0*	71.4*
CC(O)C(NC(=O)OCc1ccccc1)C(=O)OCc1ccccc1 (stereo not given)	-0.3	-0.1	-6.4	.	3.5	-6.6	.	.
Cc1ccc(C(=O)OCC(=O)NC(C)c2ccccc2)cc1C (stereo not given)	0.1	-0.5	-5.0	.	13.9	12.6	.	.
Cc1sc2ncnc(Sc3nnnn3-c3ccc(Cl)cc3)c2c1C	-1.8	6.4	2.7	?	100.6*	31.3	79.0*	53.8*
N#CC1=C(N)Oc2cc3c(cc2C1c1ccc(Cl)cc1)OCO3 (stereo not given)	-12.8	1.4	1.6	27.3	61.4*	44.1	46.5*	60.3*
CCCCC(=O)NC(c1cccc([N+](=O)[O-])c1)c1ccc2cccnc2c1O (stereo not given)	-5.2	1.8	.	.	.	.	.	.
CN1C2CCC1/C(=C\c1ccccc1)C(=O)/C2=C\c1ccccc1	1.9	-0.4	-21.8	12.3	94.9*	92.3*	56.5*	15.2
COc1cc(/C=C/c2ccc3cccc([N+](=O)[O-])c3n2)ccc1OCC#N	9.5	2.6	6.0	-7.1	10.4	39.1	.	.
COc1ccc(-c2nnc(-c3cc4ccccc4oc3=O)o2)cc1	5.4	0.5	-3.0	-4.7	-13.6	-1.8	.	.
O=C(Nc1ccc2c(c1)OCCO2)c1cccc2nc3ccccc3nc12	-14.0	0.3	46.4	11.1	77.6*	82.8*	57.2*	27.6
CCN(CC)CCNC(=O)c1ccc(NC(=O)c2cccc(S(=O)(=O)N3CCc4ccccc43)c2)cc1	-0.3	11.0	.	.	75.7*	.	43.5*	66.9*
CCOC(=O)c1sc(=S)n(C)c1NC(=O)c1ccc(F)cc1	0.4	6.8	5.1	-4.7	-26.6	.	.	.
CCOC(=O)C(=O)N(C)c1c(CC)nc2c(OCc3ccccc3)cccn12	.	0.0	.	.	.	.	.	.
COc1ccc(C)cc1S(=O)(=O)N1CCN(c2ccccc2)CC1	-4.4	2.0	-2.2	2.3	-5.6	-9.5	.	.
COc1ccccc1OC(C)C(=O)Nc1ccccc1C(=O)NCc1cccnc1 (stereo not given)	1.1	-0.2	-0.6	1.3	-7.4	.	.	.
Cc1ccnc(-n2c(C)cc(/C=N/NC(=O)COc3cccc4cccnc34)c2C)c1	-0.1	1.7	.	3.6	0.9	-13.5	.	.
CN(C)CCCN(C(=O)c1cc(Cl)sc1Cl)c1nc2cc3c(cc2s1)OCO3	-1.2	0.3	-8.5	0.3	53.9*	-1.8	21.6	.
